Source: PubChem BioAssay
Compounds with a hit are over-represented: about 5.7% of the library has one in this group of screens.
DAX1 inh-1 – inhibitors of DAX1 repression of SF-1 activated StAR promoter; HEK293T StAR-luciferase reporter, SF-1/DAX-1 repression relief; inhibition, % at 6.8 µM; 370,000 compounds, 1.1% hits;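 active means inhibition above the mean over all tested compounds plus 3 SD, cut at about 3.6% in these data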;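 further: 0% = DAX-1 cells with DMSO and 100% = cells lacking DAX-1 with DMSO; higher inhibition means more luminescence from relief of DAX-1 repression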
hgDAF12 agonist – hgDAF-12 agonism, primary luciferase screen; HEK293 GAL4-hgDAF12 UAS-luciferase reporter, agonist luminescence; normalized to butyrate control; activation, % at 6.8 µM; 370,000 compounds, 1.8% hits;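 active means activation above a cutoff set at the mean of all screened compounds plus 3 SD, cut at about 10% in these data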;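 further: 0% = DMSO wells and 100% = sodium butyrate wells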
hcDAF12 agonist – activators of H. contortus DAF-12 nuclear receptor; HEK293 hcDAF-12 lit1-tk-luc reporter, luminescence; 0% DMSO, 100% Δ7-dafachronic acid; activation, % at 6.8 µM; 370,000 compounds, 1.4% hits; AID 652067;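 active means activation above the mean of all tested compounds plus 3 SD, cut at about 5.5% in these data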;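 further: 100% = response to 3 µM Δ7-dafachronic acid high control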
ssDAF-12 act – activates DAF-12 receptor from parasite S. stercoralis; 370,000 compounds, 1% hits; HEK293 ssDAF-12/GRIP1 lit1-tk-luc reporter, luminescence; % of 3 µM dafachronic acid response; activation, % at 6.8 µM; AID 652126;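 active means activation above the mean over all tested compounds plus 3 SD, cut at about 0.9% in these data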;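 further: 0% = DMSO-only wells and 100% = 3 µM delta7-dafachronic acid wells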
AHR activator – activates the human aryl hydrocarbon receptor; activation, % at 5 µM; P35869; AHR-responsive luciferase reporter cells, luminescence; 320,000 compounds, 2.5% hits; AID 2796; in the data active means activation above about 47%;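 further: 0% = vehicle wells and 100% = reference agonist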
DAX1 inh-2 – inhibitors of human orphan nuclear receptor DAX1 (NR0B1). inhibition, % at 6.75 µM. 340,000 compounds, 0.99% hits. HEK293 Gal4-DAX1 luciferase reporter, luminescence;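 active means inhibition above the mean over all tested compounds plus 3 SD, cut at about 4.2% in these data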;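 further: 0% = DAX1-transfected cells with DMSO and 100% = empty-vector control cells with DMSO; inhibition shows as a rise in luminescence from relieved DAX1 repression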
Target sequence (P51843 207-470 limits assumed): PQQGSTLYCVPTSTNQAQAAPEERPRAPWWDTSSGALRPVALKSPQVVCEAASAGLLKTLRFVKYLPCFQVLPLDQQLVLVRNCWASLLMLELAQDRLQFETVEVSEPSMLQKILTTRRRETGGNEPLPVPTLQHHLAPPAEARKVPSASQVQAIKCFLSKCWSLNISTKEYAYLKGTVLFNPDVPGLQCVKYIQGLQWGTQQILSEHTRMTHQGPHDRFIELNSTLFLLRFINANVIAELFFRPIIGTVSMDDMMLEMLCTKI
hgDAF12 ag – hgDAF-12 agonism, confirmation assay | shares compounds with hgDAF12 agonist | HEK293 GAL4-hgDAF12 luciferase reporter, agonist mode; percent of butyrate response | activation, % at 6.8 µM | 3,300 compounds, 80% hits;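 active means mean activation over triplicate wells above the hit cutoff derived from the earlier primary screen, cut at about 11% in these data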;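 further: 0% = DMSO low control and 100% = 2 mM sodium butyrate high control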
LXRb DAF12 ctr – counter-screen for DAF-12 agonists: agonists of human LXR-beta | shares compounds with hgDAF12 agonist | HEK293 Gal4-LXR luciferase reporter, 24 h | AID 743051 | activation, % at 6.8 µM | 3,300 tested, under 10 active;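 active means mean activation of the triplicate above a set limit carried over from the primary screen, none filed active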
Numbers without * were called inactive; x = no result given.

SMILES | DAX1 inh-1 | hgDAF12 agonist | hcDAF12 agonist | ssDAF-12 act | AHR activator | DAX1 inh-2 | hgDAF12 ag | LXRb DAF12 ctr
O=C(NN/C(=N/S(=O)(=O)c1ccc(Cl)cc1)c1ccccc1)c1ccc(O)cc1 | 3 | 16* | -1 | 0 | -1 | 0 | 9 | 0
Cc1nn(-c2ccccc2)c2[nH]c(=O)cc(C(F)(F)F)c12 | 0 | 0 | -1 | -1 | 18 | 0 | x | x
COc1ccc(C2N=C(c3ccccc3)NO2)cc1OC (stereo not given) | 2 | 14* | 6.1* | 1 | 44 | 5.9* | 12* | 1
CCN(/C=N/c1sc2c(c1C#N)CCCCC2)CC | 3 | 14* | 6.1* | -1 | 57* | 3 | 13* | 1
C/C(CC(=O)Nc1ccc2c(c1)OCCO2)=N\NC(=O)c1ccccc1F | 0 | 5 | 2 | 0 | 5 | 0 | x | x
CCc1cccc(C)c1NC(=S)N(CCCN1CCOCC1)Cc1cccnc1 | 1 | 3 | -1 | -2 | 1 | 1 | x | x
C=CCn1c(SCC(N)=O)nc2scc(-c3ccc(C)o3)c2c1=O | 3 | 20* | 5.6* | 0 | 21 | 2 | 17* | 1
O=C(N/N=C/c1ccc(Br)o1)c1ccc2c(c1)OCCO2 | 2 | 16* | 3 | 0 | 33 | 1 | 11* | 1
Cc1ccc(NC(=O)C2=C(C(=O)O)CCCC2)cc1F | 0 | 2 | -3 | -1 | -5 | 4 | x | x
O=C(CSc1nccn1Cc1ccccc1)NC1CCCC1 | 1 | -2 | 1 | 0 | 1 | 0 | x | x
O=C(Nc1ccc(NC(=O)C2CCCCC2)cn1)c1ccco1 | 4.3* | 16* | 6.4* | 0 | 6 | -1 | 11* | 1
CC(=O)c1ccc(-c2cnc3c(NC=O)cc(-c4ccc(N5CCN(C)CC5)cc4)cn23)cc1 | 1 | 17* | 2 | 0 | x | x | 10 | 0
O=C1OCC/C1=C\NCCCN/C=C1\CCOC1=O | 0 | 0 | 0 | 0 | x | 0 | x | x
COc1ccc(NC(=O)c2ccccc2NC(=O)C2CCCCC2C(=O)O)cc1 (stereo not given) | 2 | 14* | 5 | 0 | x | 3 | 3 | 0
O=S(=O)(Nc1cccc(-c2nc3cccnc3s2)c1)c1ccc2c(c1)CCCC2 | 1 | 2 | 1 | -1 | 16 | 0 | x | x
Cc1ccc2nc(-c3ccc4c(c3)NC(=O)CO4)cn2c1 | 4.5* | 14* | 4 | 0 | -5 | 3 | 14* | 1
COC(=O)CS(=O)(=O)c1ccsc1C(=O)Nc1ccc(F)cc1 | -1 | 1 | -1 | -1 | 0 | 0 | x | x
COc1ccc(N2CCN(C(=O)c3cc4c(s3)-c3ccccc3S(=O)(=O)C4)CC2)cc1 | 0 | 1 | -2 | -2 | 2 | -1 | x | x
CCCCOc1ccc(C(=O)NC2CCCCN(Cc3ccc(C)cc3)C2=O)cc1 (stereo not given) | -3 | -1 | -3 | -2 | x | x | x | x
COC(=O)C1=CC(=O)C=C(OC)[C@@]12Oc1cc(C)cc(OC)c1C2=O | -1 | -9 | -2 | -2 | x | x | x | x
O=C(NCC1c2ccccc2CCN1C(=O)CN1C(=O)c2ccccc2C1=O)C1CCCCC1 (stereo not given) | 0 | -1 | 0 | -1 | -1 | -1 | x | x
CC(NC(=O)c1ccco1)c1ccc(-n2ccnc2)cc1 (stereo not given) | 1 | -1 | -1 | -2 | 8 | 2 | x | x
CC(C)CSc1nnc2c(n1)[nH]c1ccccc12 | 4.0* | 14* | 6.4* | 1.2* | 26 | 2 | 12* | 1
COc1cc(SC)ccc1C(=O)Nc1ccc(C)cc1C | 2 | 10 | 0 | 0 | 0 | 3 | x | x
CSc1ccccc1OCc1cc(C(=O)NC2CCOC2)no1 (stereo not given) | 0 | 2 | 1 | -1 | 13 | 0 | x | x
SMILES | DAX1 inh-1 | hgDAF12 agonist | hcDAF12 agonist | ssDAF-12 act | AHR activator | DAX1 inh-2 | hgDAF12 ag | LXRb DAF12 ctr
OC[C@H]1O[C@H](OC[C@H]2OC(O)[C@H](O)[C@@H](O)[C@@H]2O)[C@H](O)[C@@H](O)[C@@H]1O (stereo not given in full) | -1 | -2 | 0 | -1 | -3 | 0 | x | x
COc1ccc(C2NC(=S)NC3=C2CCc2cc(OC)ccc23)cc1 (stereo not given) | 0 | 2 | -1 | -2 | 5 | 0 | x | x
COc1ccc(C(=O)c2coc3ccc(O)cc23)cc1 | 3 | 16* | 5 | 1 | -2 | 2 | 20* | 1
COc1ccc(CCNC(=O)c2ccccc2C(=O)NCCc2ccc(OC)cc2)cc1 | 0 | 2 | 1 | -1 | 23 | -1 | x | x
O=C(OCc1ccccn1)c1ccc(COc2ccc3ccccc3c2)o1 | 3 | 14* | 4 | 0 | 17 | 2 | 11* | 0
O=C(COc1ccc(Cl)cc1Cl)Nc1cccnc1 | 3 | 15* | 3 | 0 | -1 | 2 | 14* | 1
C/C(=N/OCc1ccc(Br)cc1)c1ccccn1 | 3.7* | 23* | 5 | 0 | 9 | 2 | 22* | 1
C/C(CC(=O)Nc1ccc(Cl)cc1C(F)(F)F)=N\NC(=O)c1ccccn1 | 2 | 15* | 4 | 0 | 6 | 0 | 6 | 0
Cc1nc(C(F)(F)F)ccc1C(=O)N1CCCC(C)(C(=O)O)C1 (stereo not given) | -1 | 0 | -1 | -1 | x | x | x | x
COc1ccc(-c2noc(C3CCCN(C(=O)NC4CCC(C)CC4)C3)n2)cc1 (stereo not given) | 4 | 14* | 0 | -1 | x | x | 2 | 0
Cc1cc(C(=O)COC(=O)c2ccc(O)cc2)c(C)n1Cc1ccco1 | 4.2* | 13* | 6.0* | 0 | -1 | 1 | 16* | 0
Cc1cccc(N(C(=O)Nc2ccccc2)C2=NCC(C)S2)c1 (stereo not given) | 1 | 15* | 2 | -1 | 5 | 4 | 4 | 0
Nc1nc(COC(=O)c2ccco2)nc(Nc2ccccc2)n1 | 2 | 3 | -1 | -1 | x | 4 | x | x
CCc1ccc(NC(=O)CSc2ccccn2)cc1 | 1 | 14* | 3 | -1 | 1 | 2 | 6 | 0
CCC1CCCCN1CCCNC(=O)C1CCN(S(=O)(=O)N2CCCCC2)CC1 (stereo not given) | 1 | 1 | -1 | -2 | 0 | -1 | x | x
C[C@H](O)[C@@H]1CN2CCc3ccc(-c4ccc5c(c4)OCO5)cc3[C@@H]2C[C@@H]1N(C)C(=O)c1cccc(Cl)c1 | 0 | 3 | -2 | -1 | x | x | x | x
COc1ccccc1CNC(=O)COC(=O)c1cccc(-n2cnnn2)c1 | 0 | -1 | -1 | -1 | 6 | 1 | x | x
O=C(COc1ccccc1Cl)Nc1ccc2c(c1)OCO2 | 2 | 13* | 6.0* | 1 | 2 | 1 | 12* | 1
O=C(N/N=C/c1cccc(O)c1)c1ccccc1O | 2 | 16* | 3 | 0 | 4 | 2 | 9 | 0
O=C(Cc1ccccc1)N/N=C/c1ccc2c(c1)OCO2 | 1 | 16* | 4 | -1 | 22 | x | 12* | 0
